Records with an inconclusive call do not appear. Active and inactive are the calls of the source. The call rests on the fitted dose curve; in most records, active means well fitted curve in the direction sought with a large enough effect; inconclusive means small, poorly fitted or top-dose-only effect, or another doubt; inactive means no such curve, though single readings can be large; an effect the other way counts as inactive or inconclusive. *1 amine or outer side, *2 acyl side, *3 side chain or, on linkers, in order; H or OH if unused. Where a SMILES comes first, the peptide text is derived from it. Bridges are numbered along the chain shown (N, C = ends). [ ]: non-standard residue; d: D form. The star is where a group is joined. ξ: configuration not given here. X10 = NC1=NCCC(C(N[*:1])C(=O)[*:2])N1; ΔAla(3-NHCONH2) = NC(=O)NC=C(N)C(=O)O; ξβ3hOrn = NCCCC(N)CC(=O)*; Dap = NC[CH](N)C(=O)O
What was measured:
[1] = qHTS of pediatric cancer cell lines to identify multiple opportunities for drug repurposing: Primary screen for Saos-2 cells (AID 1347097); further: on the % scale 0 is the no-effect control and ±100 the full control effect; nearly all actives have a fitted effect of over 40% in size
How it was run: (§1)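 ATP-based luminescence (CellTiter-Glo) quantifies viability after a 48-hour exposure. Compounds are dosed across 8 or 11 final concentrations; DMSO and 2.3 µM bortezomib serve as controls.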

[2] = qHTS of pediatric cancer cell lines to identify multiple opportunities for drug repurposing: Primary screen for SK-N-SH cells (AID 1347098);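 further: DMSO served as neutral control and bortezomib at 2.3 µM as positive control; on the % scale 0 is the no-effect control and ±100 the full control effect; nearly all actives have a fitted effect of over 65% in size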
How it was run: (§2)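 Cells (500-1,000/well) rested 5 h, then received compounds for 48 h; metabolically active cells were measured by CellTiter-Glo luminescence. Final concentrations spanned up to 46 µM (MIPE, 11-point) or 0.59 nM-46 µM (NPC, 8-point) in primary screens, 11-point in follow-ups.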

[3] = qHTS of pediatric cancer cell lines to identify multiple opportunities for drug repurposing: Primary screen for NB1643 cells (AID 1347099);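 further: plate controls were DMSO neutral control for no effect and bortezomib positive control for full effect; nearly all actives have a fitted effect of over 50% in size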
How it was run: as §1

[4] = qHTS of pediatric cancer cell lines to identify multiple opportunities for drug repurposing: Primary screen for LAN-5 cells (AID 1347100);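 further: plate controls were DMSO neutral control for no effect and bortezomib positive control for full effect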
How it was run: (§3)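 Viability after 48 h compound treatment at 37C, 500-1,000 cells/well, read as ATP luminescence with CellTiter-Glo. Primary screens used 11-point (MIPE, 0.78 nM-46 µM) or 8-point (NPC, 0.59 nM-46 µM) final concentrations; follow-up screens used 11-point dilutions.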

[5] = qHTS of pediatric cancer cell lines to identify multiple opportunities for drug repurposing: Primary screen for BT-12 cells (AID 1347101);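 further: plate controls were DMSO for no effect and bortezomib positive control for full effect; nearly all actives have a fitted effect of over 25% in size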
How it was run: as §2

[6] = qHTS of pediatric cancer cell lines to identify multiple opportunities for drug repurposing: Primary screen for Rh18 cells (AID 1347102); further: on the % scale 0 is the no-effect control and ±100 the full control effect; nearly all actives have a fitted effect of over 65% in size
How it was run: as §3

[7] = qHTS of pediatric cancer cell lines to identify multiple opportunities for drug repurposing: Primary screen for OHS-50 cells (AID 1347103);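 further: plate controls were DMSO neutral control for no effect and bortezomib positive control for full effect; nearly all actives have a fitted effect of over 40% in size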
How it was run: as §2

[8] = qHTS of pediatric cancer cell lines to identify multiple opportunities for drug repurposing: Primary screen for RD cells (AID 1347104);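 further: plate controls were DMSO for no effect and bortezomib for full effect; nearly all actives have a fitted effect of over 55% in size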
How it was run: as §1

[9] = qHTS of pediatric cancer cell lines to identify multiple opportunities for drug repurposing: Primary screen for MG 63 (6-TG R) cells (AID 1347105); further: on the % scale 0 is the no-effect control and ±100 the full control effect; nearly all actives have a fitted effect of over 50% in size
How it was run: as §1

[10] = qHTS of pediatric cancer cell lines to identify multiple opportunities for drug repurposing: Primary screen for control Hh wild type fibroblast cells (AID 1347106);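 further: series mostly up to about 46 µM; on the % scale 0 is the no-effect control and ±100 the full control effect; a drop in luminescence marks cytotoxicity and a rise apparent proliferation; nearly all actives have a fitted effect of over 55% in size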
How it was run: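 Cells (500-1,000/well) in growth media were settled 5 h at 37 degrees C, then given compounds for 48 h. Viability was read as CellTiter-Glo luminescence. Primary runs used MIPE at 11 points (0.78 nM-46 µM) and NPC at 8 points (0.59 nM-46 µM); follow-ups used 11 points.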

[11] = qHTS of pediatric cancer cell lines to identify multiple opportunities for drug repurposing: Primary screen for Rh30 cells (AID 1347107); further: series mostly up to about 46 µM; on the % scale 0 is the no-effect control and ±100 the full control effect; nearly all actives have a fitted effect of over 75% in size
How it was run: as §3

[12] = qHTS of pediatric cancer cell lines to identify multiple opportunities for drug repurposing: Primary screen for Rh41 cells (AID 1347108);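 further: series mostly up to about 46 µM; luminescence drop marks cytotoxic hits; nearly all actives have a fitted effect of over 70% in size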
How it was run: as §1

[13] = qHTS of pediatric cancer cell lines to identify multiple opportunities for drug repurposing: Confirmatory screen for NB1643 cells (AID 1347109);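 further: plate controls were DMSO for no effect and bortezomib for full effect; nearly all actives have a fitted effect of over 45% in size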
How it was run: as §3

[14] = qHTS of pediatric cancer cell lines to identify multiple opportunities for drug repurposing: Confirmatory screen for A673 cells (AID 1347110);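 further: cells exposed to compound for 48 h before the viability read; plate controls were DMSO neutral control for no effect and bortezomib positive control for full effect; nearly all actives have a fitted effect of over 65% in size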
How it was run: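 A673 cells at 500-1,000 cells/well were dosed 5 h after plating, in dilution series up to 46 uM final; primary runs used 8 or 11 points and confirmatory runs used 11 points. Viability was read by CellTiter-Glo luminescence after 48 h, against DMSO and 2.3 uM bortezomib controls.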

[15] = qHTS of pediatric cancer cell lines to identify multiple opportunities for drug repurposing: Confirmatory screen for BT-12 cells (AID 1347112); further: on the % scale 0 is the no-effect control and ±100 the full control effect; nearly all actives have a fitted effect of over 55% in size
How it was run: as §3

[16] = qHTS of pediatric cancer cell lines to identify multiple opportunities for drug repurposing: Confirmatory screen for LAN-5 cells (AID 1347113); further: on the % scale 0 is the no-effect control and ±100 the full control effect; nearly all actives have a fitted effect of over 65% in size
How it was run: as §3

[17] = qHTS of pediatric cancer cell lines to identify multiple opportunities for drug repurposing: Confirmatory screen for NB-EBc1 cells (AID 1347115);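 further: cells exposed to compound for 48 h before the viability read; on the % scale 0 is the no-effect control and ±100 the full control effect; nearly all actives have a fitted effect of over 45% in size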
How it was run: as §3

[18] = qHTS of pediatric cancer cell lines to identify multiple opportunities for drug repurposing: Confirmatory screen for BT-37 cells (AID 1347117);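 further: viability measured after 48 h of compound exposure; plate controls were DMSO for no effect and bortezomib for full effect; nearly all actives have a fitted effect of over 55% in size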
How it was run: as §3

CCCC(=O)Nc1ccc(O)c(C(C)=O)c1
inactive: Potency [1] | Potency [2] | Potency [3] | Potency [4] | Potency [5] | Potency [6] | Potency [7] | Potency [8] | Potency [9] | Potency [10] | Potency [11] | Potency [12]

O=C(Oc1ccccc1)c1ccccc1O
inactive: Potency [1] | Potency [2] | Potency [3] | Potency [4] | Potency [5] | Potency [6] | Potency [7] | Potency [8] | Potency [9] | Potency [10] | Potency [11] | Potency [12]

CCn1ccc(NS(=O)(=O)c2ccc(N)cc2)nc1=O
inactive: Potency [1] | Potency [2] | Potency [3] | Potency [4] | Potency [5] | Potency [6] | Potency [7] | Potency [8] | Potency [9] | Potency [10] | Potency [11] | Potency [12]

COCCOCC(OC)OC
inactive: Potency [1] | Potency [2] | Potency [3] | Potency [4] | Potency [5] | Potency [6] | Potency [7] | Potency [8] | Potency [9] | Potency [10] | Potency [11] | Potency [12]

CC1(C)OC(=O)Nc2ccc(Br)cc21
inactive: Potency [1] | Potency [2] | Potency [3] | Potency [4] | Potency [5] | Potency [6] | Potency [7] | Potency [8] | Potency [9] | Potency [10] | Potency [11] | Potency [12]

[O-][n+]1cccc(/C(Cl)=N/OC[C@@H](O)CN2CCCCC2)c1
inactive: Potency [1] | Potency [2] | Potency [3] | Potency [4] | Potency [5] | Potency [6] | Potency [7] | Potency [8] | Potency [9] | Potency [10] | Potency [11] | Potency [12]

CCN(CC)CCN
inactive: Potency [1] | Potency [2] | Potency [3] | Potency [4] | Potency [5] | Potency [6] | Potency [7] | Potency [8] | Potency [9] | Potency [11] | Potency [12]

Cc1coc2ccccc2c1=O
inactive: Potency [1] | Potency [2] | Potency [3] | Potency [4] | Potency [5] | Potency [6] | Potency [7] | Potency [8] | Potency [9] | Potency [11] | Potency [12]

CCC(C(=O)NC(=O)NC(C)=O)c1ccccc1 (configuration not stated)
inactive: Potency [1] | Potency [2] | Potency [3] | Potency [4] | Potency [5] | Potency [6] | Potency [7] | Potency [8] | Potency [9] | Potency [10] | Potency [11] | Potency [12]

CN=C(N)NC(=O)Nc1c(C)cccc1C
inactive: Potency [1] | Potency [2] | Potency [3] | Potency [4] | Potency [5] | Potency [6] | Potency [7] | Potency [8] | Potency [9] | Potency [11] | Potency [12]

NS(=O)(=O)c1ccc(N2CCCCS2(=O)=O)cc1
inactive: Potency [1] | Potency [2] | Potency [3] | Potency [4] | Potency [5] | Potency [6] | Potency [7] | Potency [8] | Potency [9] | Potency [11] | Potency [12]

NCCCC(N)CC(=O)NCC1NC(=O)C(CO)NC(=O)C(N)CNC(=O)C(C2CCN=C(N)N2)NC(=O)C(=CNC(N)=O)NC1=O (stereo not drawn) (H-[Dap]S[Dap](ξβ3hOrn)[ΔAla(3-NHCONH2)][X10]; lactam 1-C; configuration not given here)
inactive: activity change, negative = cytotoxic [1] 29.1% [at 0.597 µM] | activity change, negative = cytotoxic [2] -4.49% [at 0.741 µM] | activity change, negative = cytotoxic [3] 13.7% [at 0.597 µM] | activity change, negative = cytotoxic [4] 6.67% [at 0.597 µM] | activity change, negative = cytotoxic [5] 5.9% [at 0.745 µM] | activity change, negative = cytotoxic [6] 6.67% [at 0.597 µM] | activity change, negative = cytotoxic [7] 13.9% [at 0.73 µM] | activity change, negative = cytotoxic [8] 2.79% [at 0.597 µM] | activity change, negative = cytotoxic [9] -12% [at 0.597 µM] | activity change, negative = cytotoxic [10] 5.88% [at 0.597 µM] | activity change, negative = cytotoxic [11] 22.4% [at 0.597 µM] | activity change, negative = cytotoxic [12] 17.6% [at 0.597 µM]

CC(=O)OCC(=O)[C@@]1(O)[C@H](OC(C)=O)C[C@H]2[C@@H]3CCC4=CC(=O)C=C[C@]4(C)[C@@]3(F)[C@@H](O)C[C@@]21C
inactive: Potency [1] | Potency [2] | Potency [3] | Potency [4] | Potency [5] | Potency [6] | Potency [7] | Potency [8] | Potency [9] | Potency [10] | Potency [11] | Potency [12] | Potency [13] | Potency [14] | Potency [15] | Potency [16] | Potency [17] | Potency [18]

C[C@H]1NCc2cc(-c3ccc4c(=O)c(C(=O)O)cn(C5CC5)c4c3OC(F)F)ccc21
inactive: Potency [1] | Potency [2] | Potency [3] | Potency [4] | Potency [5] | Potency [6] | Potency [7] | Potency [8] | Potency [9] | Potency [10] | Potency [11] | Potency [12]

O=C1NC(c2ccccc2)(c2ccccc2)C(=O)N1COP(=O)(O)O
inactive: Potency [1] | Potency [2] | Potency [3] | Potency [4] | Potency [5] | Potency [6] | Potency [7] | Potency [8] | Potency [9] | Potency [11]

CCCCC(CC)COC(=O)c1ccccc1C(=O)O (configuration not stated)
inactive: Potency [1] | Potency [2] | Potency [3] | Potency [4] | Potency [5] | Potency [6] | Potency [7] | Potency [8] | Potency [10] | Potency [11] | Potency [12]

CC(=O)N(CC(O)CO)c1c(I)c(C(=O)NCCO)c(I)c(C(=O)NCC(O)CO)c1I (configuration not stated)
inactive: Potency [1] | Potency [2] | Potency [3] | Potency [4] | Potency [5] | Potency [6] | Potency [7] | Potency [8] | Potency [9] | Potency [10] | Potency [11] | Potency [12]

COc1ccc(CCC(C)=O)cc1
inactive: Potency [1] | Potency [2] | Potency [3] | Potency [4] | Potency [5] | Potency [6] | Potency [7] | Potency [8] | Potency [9] | Potency [10] | Potency [11] | Potency [12]

O=C(NN1CCCC1)NS(=O)(=O)c1ccc(Cl)cc1
inactive: Potency [1] | Potency [2] | Potency [3] | Potency [4] | Potency [5] | Potency [6] | Potency [7] | Potency [8] | Potency [9] | Potency [10] | Potency [11] | Potency [12]

— PubChem BioAssay (NCATS)
